Data reported in PubChem BioAssay AID1159580 (chemical genetic matrix, 2015).
Where “and” joins values, the source holds several entries; their conditions need not be identical. Identical values can stand only once. The whole screen tested about 5,500 compounds, of which about 2,000 (36%) were called active. Roughly 18% stayed inconclusive and do not appear here. Cut-off read from the data, not from the text of the source: active = normalized growth mostly below about 0.91 (no sharp cut-off); inconclusive = no clear call, values can overlap the other calls; inactive = mostly above about 0.92. The list shows a part of the results.

Assay: chemical genetic growth profiling, strain panel (AID 1159580);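 note: tested at 20 µM; growth read once vehicle control cultures reached saturation at 30 °C; 1 = growth at the plate median or of vehicle wells; lower values mean less growth of the strain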
Settings: growth OD

Measured: normalized growth

Cc1ccc(/C(=C\CN2CCCC2)c2ccccn2)cc1
inactive: S. cerevisiae deletion strains, locus YJR075W, strain HOC1, active compounds read low 1.01 and 0.98 | S. cerevisiae deletion strains, locus YKL009W, strain mrt4, active compounds read low 0.996 | S. cerevisiae deletion strains, locus YKL068W, active compounds read low 0.999 | S. cerevisiae deletion strains, locus YKL085W, strain MDH1 (second series), active compounds read low 1.01 | S. cerevisiae deletion strains, locus YKL085W, strain MDH1, active compounds read low 1.01 | S. cerevisiae deletion strains, locus YKL160W, strain elf1, active compounds read low 1.03 | S. cerevisiae deletion strains, locus YKL190W, strain CNB1, active compounds read low 1.02 | S. cerevisiae deletion strains, locus YKR001C, strain vps1, active compounds read low 0.986 | S. cerevisiae deletion strains, locus YKR026C, strain gcn3, active compounds read low 1 | S. cerevisiae deletion strains, locus YKR091W, strain srl3, active compounds read low 0.991 | S. cerevisiae deletion strains, locus YLL001W, strain dnm1, active compounds read low 1.04 | S. cerevisiae deletion strains, locus YLL026W, active compounds read low 1.04 | S. cerevisiae deletion strains, locus YLL041C, strain sdh2, active compounds read low 1.01 | S. cerevisiae deletion strains, locus YLR027C, strain aat2, active compounds read low 1.04 | S. cerevisiae deletion strains, locus YLR039C, strain RIC1, active compounds read low 1.03 | S. cerevisiae deletion strains, locus YLR058C, strain SHM2, active compounds read low 1.01 | S. cerevisiae deletion strains, locus YLR102C, strain apc9, active compounds read low 0.998 | S. cerevisiae deletion strains, locus YLR113W, strain HOG1, active compounds read low 1.02 | S. cerevisiae deletion strains, locus YLR221C, strain rsa3, active compounds read low 0.977 | S. cerevisiae deletion strains, locus YLR258W, strain gsy2, active compounds read low 0.986 | S. cerevisiae deletion strains, locus YLR262C, strain YPT6 (second series), active compounds read low 1.02 | S. cerevisiae deletion strains, locus YLR262C, strain YPT6, active compounds read low 1.01 | S. cerevisiae deletion strains, locus YLR268W, strain sec22, active compounds read low 0.999 | S. cerevisiae deletion strains, locus YLR320W, strain mms22, active compounds read low 0.973 | S. cerevisiae deletion strains, locus YLR330W, strain CHS5, active compounds read low 1.01 | S. cerevisiae deletion strains, locus YLR342W, strain FKS1 (second series), active compounds read low 0.997 | S. cerevisiae deletion strains, locus YLR342W, strain FKS1, active compounds read low 1.02 | S. cerevisiae deletion strains, locus YLR357W, strain rsc2, active compounds read low 0.992 | S. cerevisiae deletion strains, locus YLR370C, strain arc18, active compounds read low 1.01 | S. cerevisiae deletion strains, locus YLR371W, strain rom2, active compounds read low 1.01 | S. cerevisiae deletion strains, locus YLR384C, strain iki3, active compounds read low 1 | S. cerevisiae deletion strains, locus YLR418C, strain cdc73, active compounds read low 0.991 | S. cerevisiae deletion strains, locus YML016C, strain PPZ1, active compounds read low 1 | S. cerevisiae deletion strains, locus YML032C, strain rad52, active compounds read low 1 | S. cerevisiae deletion strains, locus YML120C, strain ndi1, active compounds read low 1.05 | S. cerevisiae deletion strains, locus YML124C, strain tub3, active compounds read low 0.995 | S. cerevisiae deletion strains, locus YMR058W, strain fet3, active compounds read low 1.02 | S. cerevisiae deletion strains, locus YMR078C, strain ctf18, active compounds read low 0.997 | S. cerevisiae deletion strains, locus YMR125W, strain sto1, active compounds read low 1.02 | S. cerevisiae deletion strains, locus YMR129W, active compounds read low 1.01 | S. cerevisiae deletion strains, locus YMR205C, strain PFK2, active compounds read low 1.02 | S. cerevisiae deletion strains, locus YMR223W, strain ubp8, active compounds read low 0.998 | S. cerevisiae deletion strains, locus YMR231W, strain pep5, active compounds read low 0.999 | S. cerevisiae deletion strains, locus YMR263W, strain SAP30, active compounds read low 1.01 and 0.981 | S. cerevisiae deletion strains, locus YMR307W, strain GAS1, active compounds read low 0.983 and 0.987 | S. cerevisiae deletion strains, locus YNL067W, strain RPL9B, active compounds read low 1 | S. cerevisiae deletion strains, locus YNL071W, strain lat1, active compounds read low 0.986 | S. cerevisiae deletion strains, locus YNL128W, strain TEP1, active compounds read low 1.02 | S. cerevisiae deletion strains, locus YNL153C, strain GIM3, active compounds read low 1.01 | S. cerevisiae deletion strains, locus YNL175C, strain NOP13, active compounds read low 0.996 | S. cerevisiae deletion strains, locus YNL183C, strain NPR1, active compounds read low 0.952 | S. cerevisiae deletion strains, locus YNL197C, strain WHI3, active compounds read low 1.01 | S. cerevisiae deletion strains, locus YNL209W, strain ssb2, active compounds read low 0.996 | S. cerevisiae deletion strains, locus YNL224C, strain SQS1, active compounds read low 0.989 | S. cerevisiae deletion strains, locus YNL233W, strain BNI4, active compounds read low 1.01 | S. cerevisiae deletion strains, locus YNL248C, strain rpa49, active compounds read low 0.992 | S. cerevisiae deletion strains, locus YNL250W, strain rad50, active compounds read low 1 | S. cerevisiae deletion strains, locus YNL271C, strain bni1, active compounds read low 0.986 | S. cerevisiae deletion strains, locus YNL298W, strain CLA4, active compounds read low 1 | S. cerevisiae deletion strains, locus YNL307C, strain MCK1, active compounds read low 1.01 | S. cerevisiae deletion strains, locus YNL322C, strain KRE1 (second series), active compounds read low 1.01 | S. cerevisiae deletion strains, locus YNL322C, strain KRE1, active compounds read low 1.01 | S. cerevisiae deletion strains, locus YNR049C, strain mso1, active compounds read low 1.01 | S. cerevisiae deletion strains, locus YNR052C, strain pop2, active compounds read low 1 | S. cerevisiae deletion strains, locus YOL006C, strain TOP1, active compounds read low 1 | S. cerevisiae deletion strains, locus YOL012C, strain htz1 1.12 | S. cerevisiae deletion strains, locus YOL147C, strain pex11, active compounds read low 0.992 | S. cerevisiae deletion strains, locus YOR001W, strain rrp6, active compounds read low 1.02 | S. cerevisiae deletion strains, locus YOR061W, strain CKA2, active compounds read low 1.01 | S. cerevisiae deletion strains, locus YOR069W, strain VPS5, active compounds read low 1.01 | S. cerevisiae deletion strains, locus YOR070C, strain gyp1, active compounds read low 0.992 | S. cerevisiae deletion strains, locus YOR080W, strain dia2, active compounds read low 1.02 | S. cerevisiae deletion strains, locus YOR083W, strain WHI5 (second series), active compounds read low 0.985 | S. cerevisiae deletion strains, locus YOR083W, strain WHI5, active compounds read low 1 | S. cerevisiae deletion strains, locus YOR106W, strain vam3, active compounds read low 1.05 | S. cerevisiae deletion strains, locus YOR136W, strain idh2, active compounds read low 1 | S. cerevisiae deletion strains, locus YOR144C, strain elg1, active compounds read low 0.995 | S. cerevisiae deletion strains, locus YOR184W, strain ser1, active compounds read low 1 | S. cerevisiae deletion strains, locus YOR231W, strain MKK1, active compounds read low 0.984 | S. cerevisiae deletion strains, locus YOR265W, strain rbl2, active compounds read low 1.01 | S. cerevisiae deletion strains, locus YOR270C, strain vph1, active compounds read low 0.985 | S. cerevisiae deletion strains, locus YOR290C, strain snf2, active compounds read low 0.96 | S. cerevisiae deletion strains, locus YOR316C, strain cot1, active compounds read low 1 | S. cerevisiae deletion strains, locus YPL051W, strain arl3, active compounds read low 1.02 | S. cerevisiae deletion strains, locus YPL055C, strain LGE1, active compounds read low 1.02 | S. cerevisiae deletion strains, locus YPL078C, strain atp4, active compounds read low 1.06 | S. cerevisiae deletion strains, locus YPL106C, strain sse1, active compounds read low 0.987 | S. cerevisiae deletion strains, locus YPL240C, strain hsp82, active compounds read low 1.04 | S. cerevisiae deletion strains, locus YPL241C, strain CIN2, active compounds read low 1 and 0.988 | S. cerevisiae deletion strains, locus YPL256C, strain CLN2, active compounds read low 1 | S. cerevisiae deletion strains, locus YPR119W, strain clb2, active compounds read low 1 | S. cerevisiae deletion strains, locus YPR141C, strain kar3, active compounds read low 0.998 | S. cerevisiae deletion strains, locus YPR163C, strain tif3, active compounds read low 0.994 | S. cerevisiae deletion strains, locus YPR167C, strain met16, active compounds read low 1 | S. cerevisiae deletion strains, strain wtn01, active compounds read low 0.999 | S. cerevisiae strains, strain wild type, active compounds read low 1.01
